Hits are enriched below; roughly 3.6% of the tested compounds scored in any of these assays.
CendR NRP1 mod = NRP-1/CendR interaction modulation; 0.85% of 360,000 active; FAM-RPARPAR peptide binding to NRP-1, fluorescence polarization; AID 602438; O14786; inhibition, % at 25 µM;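 active = inhibition or corrected inhibition above about 18%, plus a signal ratio from 0.5 to 1.5, limit read from the data, passing the limit was not always enough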
Myeloid diff MLP = promotes myeloid progenitor differentiation. ER-HoxA9 myeloid progenitors, lysozyme-GFP differentiation, flow cytometry. calls only at 10 µM. 1% of 360,000 active. AID 624256;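 active = normalized GFP-positive differentiation at or above the plate's own cutoff, the solvent-only control mean plus 3 SD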;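 note: cells exposed to compound for four days before flow analysis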
CRFBP-R2 block = antagonists of CRF-binding protein/CRF-R2 receptor complex; HEK293 CRF-R2/CRF-BP, CRF-induced calcium fluorescence; inhibition, % at 11.8 µM; 0.59% of 350,000 active; AID 588475;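 active = inhibition of the ligand-induced calcium signal above about 50% at the single tested concentration, limit read from the data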
NadD inh = inhibitors of Staphylococcus aureus NadD; purified NadD enzyme, colorimetric absorbance read-out; inhibition, % at 20 µM; 0.78% of 360,000 active; in the data active = inhibition above about 26%
FAS-TE inh = inhibitors of human fatty acid synthase thioesterase domain; recombinant FAS-TE, OMFH fluorogenic substrate, fluorescence endpoint; 0.67% of 360,000 active; inhibition, % at 15 µM; AID 602261;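 active = compounds whose normalised, plate-corrected inhibition of enzyme fluorescence in the single-dose primary screen is 50% or more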;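 note: 0% = DMSO with enzyme and 100% = substrate without enzyme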
* hit, by the source's call; i = inactive; ? = inconclusive; / = no result shown; + = active, no number.

SMILES	CendR NRP1 mod	Myeloid diff MLP	CRFBP-R2 block	NadD inh	FAS-TE inh
S=C(Nc1ccc2c(c1)OCO2)Nc1ccccc1Cl	-1	i	76*	-2	0
O=C(Nc1cccc(OC(F)(F)F)c1)C1Cc2c(-c3ccc(Cl)cc3)ccnc2O1 (stereo not drawn)	-1	i	/	2	32
Cc1ccc(CN2CC(C(=O)NCCCSc3ccccc3)CC2=O)cc1 (stereo not drawn)	6	i	56*	-3	3
N#C/C(=C\c1ccccc1)C(=O)OCC(=O)N1CCCC1	24*	i	-6	-1	-2
COC(CNC(=O)c1ccc(CS(=O)(=O)c2ccc(C)cc2)o1)OC	-4	+	18	-1	-2
Nc1ccn(C2C=CC(CO)O2)c(=O)n1 (stereo not drawn)	0	i	/	-2	-4
Cc1ccc(C)c(Oc2cc(F)nc(N)n2)c1	7	+	9	-7	3
CCOC(=O)C(C)(C)N(Cc1ccc(C)cc1)S(=O)(=O)c1ccc(Cl)c([N+](=O)[O-])c1	2	i	67*	0	41
Cc1ccc(NC(=O)CN(C)C(=O)COc2ccc(C(=O)c3ccc(F)cc3)cc2)cc1	-5	i	-3	-4	11
O=C(O)CN1C(=O)/C(=C2\C(=O)N(Cc3ccccc3Cl)c3ccccc32)SC1=S	-22	i	20	26*	4
CC(C)CNC(=O)C1(C)CCCN1C(=O)c1c(Cl)cccc1Cl (stereo not drawn)	-1	i	/	0	-8
CCO/C=N/Nc1nc(C(F)(F)F)nc2c1cnn2Cc1ccccc1	-3	i	-15	-2	3
O=C(NCc1cccnc1)[C@@H]1CC=C[C@@H]2CCN(Cc3ccccc3)C(=O)[C@@H]21	32*	i	1	2	-11
COc1ccc(C2=CC(=O)C[C@H](c3ccc(Cl)cc3)C2)cn1	10	i	-2	0	43
CCCCC(=O)N/N=C/c1ccc(-c2ccc([N+](=O)[O-])cc2)o1	-1	i	-17	-7	11
COc1cccc(C2(c3cccc(OC)c3)CC2C(=O)Nc2ccccc2Cl)c1 (stereo not drawn)	-3	i	77*	-8	26
C(=Cc1cnc2ccccc2n1)c1ccc2c(c1)OCO2	16	i	-62	-1	6
Cc1ccn2c(Nc3ccc4c(c3)OCO4)c(-c3ccccn3)nc2c1	1	i	-30	9	7
O=C(CN1CCN(S(=O)(=O)c2ccc(F)cc2)CC1)Nc1ccccc1C(=O)NC1CC1	26*	i	1	0	1
CC1(c2nnc(Cc3ccccc3)o2)CC(c2ccccc2)=NO1 (stereo not drawn)	22	i	-4	-3	-16
O=C(Cn1c(=O)cnc2ccccc21)Nc1cc(Cl)ccc1N1CCOCC1	-36	+	2	8	2
CCc1nc(Nc2cc(OC)ccc2OC)c2oc3ccccc3c2n1	25*	i	-12	-4	4
c1ccc(-c2c[n+]3c(n2-c2ccccc2)CCC3)cc1	10	+	9	-7	-5
O=C(CCS(=O)(=O)c1ccccc1)Nc1ccccc1F	7	i	-13	-2	-14
CC(C)(C)Cc1c(-c2ccco2)nc2ccc(Cl)cn12	-6	i	/	2	7
SMILES	CendR NRP1 mod	Myeloid diff MLP	CRFBP-R2 block	NadD inh	FAS-TE inh
COc1cc(C2C(C(=O)c3ccco3)=C(O)C(=O)N2c2cc(C)on2)cc(Br)c1O (stereo not drawn)	1	i	80*	3	0
COc1cc2c(cc1OC)-c1cc(Nc3ccc(C(=O)O)cc3)nc(=O)n1CC2	-27	i	117*	-6	-4
COc1ccc(CN2CCCCC2C)c(C)c1C (stereo not drawn)	4	i	-16	-1	-10
CCc1cc(C(=O)N/N=C/c2ccc(O)cc2O)c2ccccc2n1	10	?	12	0	0
Cc1ccc2c(c1)c1c(c(=O)n(-c3ccccc3C)c(=O)n1CC(=O)NCC1CCCO1)n2C (stereo not drawn)	31*	i	-10	8	-2
COc1ccc(Nc2nc(-c3c[nH]c4ccccc34)cs2)cc1	-32	+	-6	15	6
CN(CC(=O)NCc1ccc(F)cc1)Cc1ccc(Br)cc1	-15	i	-1	-3	6
CC1CCc2c(nc3ncnn3c2NCCc2ccccc2F)C1 (stereo not drawn)	6	i	0	-5	0
Cc1ccc(-n2cc(CN3CCC(CO)(Cc4cccc(C(F)(F)F)c4)CC3)cn2)cc1	-4	+	-79	-5	24
CCn1c2ccccc2c2cc(NC(=O)CSc3nnc(-c4ccccc4)o3)ccc21	7	+	5	16	21
COc1ccccc1-n1c(SCC(=O)N(C)C)nnc1-c1ccco1	-1	i	-2	-2	-4
CC1(C)CC(=O)C=C(c2ccc(COC(=O)C(c3ccccc3)c3ccccc3)cc2)C1=O	-7	i	14	4	24
CCC1CCCCN1CCCNC(=O)C1CCCN(S(=O)(=O)N2CC(C)CC(C)C2)C1 (stereo not drawn)	27*	i	14	-6	-6
O=C(/C(N=Nc1cccc([N+](=O)[O-])c1)=C(/O)c1ccc(Br)cc1)C(F)(F)F	9	i	/	5	64*
CCC[C@H]1CN(c2ccc(Br)cc2)C(=O)[C@@H]1CC(=O)NC	0	i	-3	-1	-8
CS(=O)(=O)N(CC(=O)Nc1ccc(CC#N)cc1)c1ccc(C23CC4CC(CC(C4)C2)C3)cc1	-7	+	-15	4	41
CCC1(c2ccccc2)NC(=O)N(CC(=O)Nc2ccccc2C(=O)N2CCCCC2)C1=O (stereo not drawn)	21*	i	-7	-5	-9
O=C(Cn1nc(Cl)nc1Cl)Nc1ccccc1	4	i	61*	1	-9
COC(=O)c1sc(NC(=O)c2cc(-c3ccccc3)nc3ccccc23)c(C#N)c1C	-15	i	21	21	10
Cc1ccc2c(COC(=O)CNC(=O)c3ccco3)cc(=O)oc2c1C	3	i	-5	0	-12
O=C(NNC(=O)C1CC(c2cccnc2)=NO1)Nc1cccc(F)c1 (stereo not drawn)	-3	i	-9	-5	-6
O=C(c1ccc([N+](=O)[O-])cc1)N(c1ccccn1)c1ccccn1	-7	i	5	-11	-6
CC(=O)c1c(C)oc2ccc(N(C(=O)c3ccncc3)S(=O)(=O)c3ccccc3)cc12	2	i	-6	-2	10
Nc1cccc2nc3ccccc3cc12	8	i	3	-1	0
CC(=O)N1c2ccc(S(=O)(=O)N(C)CC(=O)NC3CCCCC3C)cc2CC1C (stereo not drawn)	3	?	-12	8	-2
O=C(c1cnc(Cc2c[nH]c3ccccc23)c(I)c1)N1CCN(Cc2ccccc2)CC1	-3	i	/	9	10

Screening data: PubChem, several laboratories
